# Records with an inconclusive call do not appear. Values without a mark were called inactive. Calls of active or inactive are those of the source. The call rests on the fitted dose curve; in most records, active means well fitted curve in the direction sought with a large enough effect; inconclusive means small, poorly fitted or top-dose-only effect, or another doubt; inactive means no such curve, though single readings can be large or run the other way.
# Target: Pyruvate kinase PKM (Homo sapiens) (UniProt P14618)
# Sequence (P14618 whole entry, looked up, canonical isoform): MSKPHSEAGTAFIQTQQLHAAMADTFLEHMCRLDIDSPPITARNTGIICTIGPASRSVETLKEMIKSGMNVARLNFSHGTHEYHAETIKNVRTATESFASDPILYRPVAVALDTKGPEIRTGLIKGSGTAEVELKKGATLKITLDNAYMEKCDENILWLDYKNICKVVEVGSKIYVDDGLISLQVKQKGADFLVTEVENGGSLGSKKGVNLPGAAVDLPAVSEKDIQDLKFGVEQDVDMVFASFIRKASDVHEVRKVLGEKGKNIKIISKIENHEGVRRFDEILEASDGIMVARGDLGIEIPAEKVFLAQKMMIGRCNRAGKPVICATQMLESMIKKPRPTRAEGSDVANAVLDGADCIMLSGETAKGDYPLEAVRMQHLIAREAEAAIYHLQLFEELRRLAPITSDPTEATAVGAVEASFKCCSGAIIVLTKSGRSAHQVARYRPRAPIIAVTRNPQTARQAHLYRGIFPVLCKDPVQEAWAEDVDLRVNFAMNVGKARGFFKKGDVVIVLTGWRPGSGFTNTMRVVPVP
# Test: Secondary LDH Assay for Activators of Human Pyruvate Kinase M1 Isoform: for Probe SAR; further: % of control where 0% means no effect
# Conditions: purified hPK-M1, LDH-coupled NADH fluorescence kinetic; series mostly up to 58.2 µM; activity change, negative = inhibition: at the top concentration
# In short: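 10 nM hPK-M1 coupled to 1 uM LDH, with 0.1 mM PEP, 4.0 mM ADP, 0.2 mM NADH, 50 mM Tris pH 8.0, 200 mM KCl, 15 mM MgCl2 (final). NADH fluorescence depletion followed kinetically 3-6 min; initial rates normalized to uninhibited controls.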
Compound,"activity change, negative = inhibition [%]",outcome
Cc1ccc(Nc2c(-c3ccsc3)nc3cccc(C)n23)cc1,-5.94,
Cc1ccc(NS(=O)(=O)c2cc3c(cc2-c2ccco2)NC(=O)CO3)cc1C,18.3,
COc1ccc(OC2=NS(=O)(=O)c3ccccc32)cc1,8.93,
Cc1ccc(NC(=O)c2ccc3c(c2)CCC(=O)N3)cc1C,4.99,
O=C1CCc2cc(S(=O)(=O)Nc3cccc4ccccc34)ccc2N1,8.49,
O=C1CCc2cc(S(=O)(=O)Nc3ccc(-c4ccccc4)cc3)ccc2N1,3.36,
COc1ccccc1OC1=NS(=O)(=O)c2ccccc21,1.77,
Cc1ccccc1OC1=NS(=O)(=O)c2ccccc21,2.65,
O=S(=O)(c1ccc2c(c1)OCCO2)N1CCN(S(=O)(=O)c2c(F)cccc2F)CC1,,inactive
O=C1CCc2cc(S(=O)(=O)Nc3cccc(-c4ccccc4)c3)ccc2N1,5.22,
O=C1CCc2cc(S(=O)(=O)Nc3cccc(Oc4ccccc4)c3)ccc2N1,-2.58,
Cn1c2cc(S(C)=O)sc2c2cnn(Cc3cccc(N)c3)c(=O)c21 (stereo not given),1.03,
Cc1ccc2nc(-c3ccc(C)o3)c(Nc3ccc(F)cc3)n2c1,-22,
Cc1ccc(NS(=O)(=O)c2ccc3c(c2)CCC(=O)N3)cc1Cl,8.26,
O=C1c2ccccc2C(=O)N1Cc1ccncc1,1.41,
Cc1ccc(NS(=O)(=O)c2ccc3c(c2)N(C)C(=O)CO3)cc1C,3.09,
Cc1ccc2nc(-c3ccc(C)o3)c(Nc3ccc4c(c3)OCO4)n2c1,2.02,
Cc1ccc(Cl)cc1NS(=O)(=O)c1cc2c(cc1Cl)CCC(=O)N2,4.27,
O=C1c2ccccc2C(=O)N1C1CCCCC1,-1.77,
O=S1(=O)N=C(Oc2cccc(Cl)c2)c2ccccc21,2.94,
Cc1ccc(NS(=O)(=O)c2cc3c(cc2Cl)CCC(=O)N3)cc1Cl,4.63,
O=C1CCc2cc(S(=O)(=O)Nc3ccc4ccccc4c3)ccc2N1,7.62,
N#Cc1cccc(NS(=O)(=O)c2ccc3c(c2)CCC(=O)N3)c1,-1.28,
Cc1ccc(Nc2c(-c3ccc(C)o3)nc3cccc(C)n23)cc1,-25.5,
Cc1cc(NS(=O)(=O)c2ccc3c(c2)CCC(=O)N3)ccc1Cl,-2.64,
O=C1CCc2cc([S+](=O)([O-])NC3CCOCC3)ccc2N1,-2.1,
CSc1cc2c(s1)c1cnn(Cc3cccc(N)c3)c(=O)c1n2C,-11.2,
Cc1ccc(Cl)cc1NS(=O)(=O)c1cc2c(cc1F)NC(=O)CC2,9.43,
COc1cccc(N2C(=O)c3ccccc3C2=O)c1,6.23,
CC(C)Nc1cccc(S(=O)(=O)N2CCCN(S(=O)(=O)c3ccc4c(c3)OCCO4)CC2)c1,2,

# Source: PubChem BioAssay AID2620 (National Center for Advancing Translational Sciences (NCATS), 2010)
